Growth data for twelve compounds are collected here from PubChem BioAssay (NCI).

Experiment in all cases: NCI-60 one-dose screen, 48 h (100 = growth as untreated, 0 = no growth, -100 = all killed)
The test system of one assay is SR leukemia. Particulars: 10 µM unless noted.
The test system of the next assay is OVCAR-8 ovarian. The note with it: 10 µM unless noted.
The test system of the next assay is OVCAR-5 ovarian. The note with it: 10 µM unless noted.
Another assay deals with OVCAR-4 ovarian. Particulars: 10 µM unless noted.
A further assay concerns SK-OV-3 ovarian. The note with it: 10 µM unless noted.
For a further assay, the system named is IGROV1 ovarian. Particulars: 10 µM unless noted.
Another assay concerns OVCAR-3 ovarian. Particulars: 10 µM unless noted.
The test system of the next assay is HS 578T breast. The note with it: 10 µM.
The subject of another assay is NCI/ADR-RES ovarian. Particulars: 10 µM unless noted.
For the next assay, the system named is T-47D breast. The note with it: 10 µM unless noted.
The test system of the next assay is BT-549 breast. Particulars: 10 µM unless noted.
In a further assay the test system is MDA-MB-435 melanoma. Particulars: 10 µM unless noted.
The next assay relates to SW-620 colon. Particulars: 10 µM unless noted.
The subject of the next assay is MCF7 breast. Particulars: 10 µM unless noted.
The subject of the next assay is HCT-116 colon. Particulars: 10 µM unless noted.
The next assay relates to HCC-2998 colon. Particulars: 10 µM.
The test system of a further assay is KM12 colon. The note with it: 10 µM unless noted.
In a further assay the test system is RPMI-8226 leukemia. Particulars: 10 µM unless noted.

This is part of a sample that, as a whole, favours compounds with a hit. Of some 83,000 tested, about 20% had one in any assay.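 How to read the values: 0–100, growth inhibition (40 = 60% inhibited); 0, no net growth; -100 to 0, cell death (-40 = 40% of starting cells died; -100 = all dead).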 Unmarked numbers belong to inactive results. The source made the active and inactive calls. How the source made its calls: active means growth percent below 10; inactive means the rest.

In the case of `COC(=O)[C@@H](C)CNS(=O)(=O)N(c1cc(C(F)(F)F)cc(C(F)(F)F)c1)C1CCN(Cc2ccc(F)cc2)CC1`, the growth with SR leukemia was 26.7%; in the assay with OVCAR-8 ovarian, 67.3%; with OVCAR-5 ovarian it was 76.1%; in the assay with OVCAR-4 ovarian it was 73.4%; with SK-OV-3 ovarian it was 76.2%; with IGROV1 ovarian it was 54.7%. Moreover, the growth was 56.7% with OVCAR-3 ovarian; 90.7% with HS 578T breast; 51% in the assay on NCI/ADR-RES ovarian; 31.1% with T-47D breast; 89.6% with BT-549 breast; 76.8% in the assay with MDA-MB-435 melanoma. For the same compound, the growth in the assay with SW-620 colon was 73.9%; with MCF7 breast it was 48.7%; with HCT-116 colon, 43.4%; with HCC-2998 colon, -65.3% (active); in the assay on KM12 colon, 51%.

In the case of `O=C(COc1cccc(/C=C2\Cc3ccc(Cl)cc3C2=O)c1)Nc1nccs1`, the growth with SR leukemia was 48%; in the assay with RPMI-8226 leukemia, 54.6%; in the assay with OVCAR-5 ovarian it was 102%; with OVCAR-4 ovarian, 81.6%; in the assay with SK-OV-3 ovarian, 96%; in the assay on OVCAR-3 ovarian, 89.6%. The growth in the assay with HS 578T breast is 105%; in the assay with NCI/ADR-RES ovarian, 76.6%; in the assay with T-47D breast, 55.5%; in the assay on BT-549 breast, 87.3%; with MDA-MB-435 melanoma, 86.6%; with SW-620 colon, 110%. Moreover, the figures for the growth with MCF7 breast, in the assay with HCT-116 colon and in the assay with KM12 colon were 35.1%, 64.5% and 77.2%, respectively.

`O=C(Nc1ccc(C2=NCCCN2)cc1)c1ccc(C(=O)Nc2ccc(C3=NCCCN3)cc2)nc1`: the growth in the assay with SR leukemia is 85.2%; in the assay on OVCAR-8 ovarian, 112%; with OVCAR-5 ovarian, 95.1%; with OVCAR-4 ovarian, 102%; in the assay with SK-OV-3 ovarian, 106%; with IGROV1 ovarian, 107%. Further, the growth in the assay with OVCAR-3 ovarian was 101%; in the assay with HS 578T breast, -26.5% (active); in the assay with NCI/ADR-RES ovarian, 102%; with T-47D breast, 97.3%; with BT-549 breast, 106%; in the assay with MDA-MB-435 melanoma it was 117%. Besides, the growth with SW-620 colon was 104%; in the assay on MCF7 breast, 98%; in the assay with HCT-116 colon, 93.2%; with KM12 colon, 112%.

Consider `Nc1nc(N)c2cc(CNc3ccc(C(=O)NC(CC(=O)O)C(=O)O)cc3)ccc2n1` (centres undefined), for which the growth in the assay on SR leukemia was 13.8%; in the assay on OVCAR-8 ovarian, -13.2% (active); with OVCAR-5 ovarian, 30.1%; in the assay on OVCAR-4 ovarian, 50.8%; in the assay with SK-OV-3 ovarian it was 47.4%; in the assay on IGROV1 ovarian, 38.7%. Also, the growth with OVCAR-3 ovarian was 50.5%; in the assay on HS 578T breast it was -20.2% (active); in the assay with NCI/ADR-RES ovarian it was 17.3%; in the assay on T-47D breast, 62.3%; in the assay on BT-549 breast, 57.7%; with MDA-MB-435 melanoma, 37.8%. The growth in the assay on MCF7 breast was 17.3%; in the assay with HCT-116 colon, 22.4%; in the assay with KM12 colon, 33.8%.

With `CC1CCC(n2cnc3c(Cl)ncnc32)O1` (centres undefined), the growth was 104% in the assay with SR leukemia; 91.4% with OVCAR-8 ovarian; 93.9% in the assay on OVCAR-5 ovarian; 104% in the assay with OVCAR-4 ovarian; 98.6% in the assay with SK-OV-3 ovarian; 61.7% with IGROV1 ovarian. Further, the growth with OVCAR-3 ovarian was 97.1%; in the assay with HS 578T breast, 88.1%; with NCI/ADR-RES ovarian, 101%; in the assay on T-47D breast, 91.1%; in the assay on BT-549 breast, 89.6%; in the assay on MDA-MB-435 melanoma, 99.6%. For the same compound, the growth is 90.1% in the assay with MCF7 breast, 89.3% in the assay with HCT-116 colon, 103% in the assay with HCC-2998 colon and 106% with KM12 colon.

On to `C=CC(=O)Nc1cc2c(Nc3ccc(F)c(Cl)c3)ncnc2cc1OCCCN1CCOCC1`, for which the growth in the assay with SR leukemia was -8.22% (active); in the assay with RPMI-8226 leukemia it was -9.72% (active); with OVCAR-8 ovarian, -17.6% (active); in the assay with OVCAR-5 ovarian it was 35.6%; with OVCAR-4 ovarian, 8.1% (active); with IGROV1 ovarian it was -67.5% (active). The growth in the assay with OVCAR-3 ovarian was 14.7%; in the assay with NCI/ADR-RES ovarian, 13.8%; with T-47D breast, -0.739% (active); in the assay on BT-549 breast, -10.8% (active); in the assay on MDA-MB-435 melanoma it was 23.6%; in the assay on SW-620 colon, -53.5% (active). Further, the growth in the assay on MCF7 breast is 13.7%; in the assay on HCT-116 colon, -70.8% (active); in the assay on KM12 colon it was 19.1%.

As to `CCc1ccc(/C=C/c2ccc(O)c3ncccc23)[n+](C)c1`, the growth in the assay with SR leukemia is 7.25% (active); in the assay on OVCAR-8 ovarian it was -12.1% (active); in the assay with OVCAR-5 ovarian, 40.9%; with OVCAR-4 ovarian it was 35.9%; in the assay on SK-OV-3 ovarian, 76.7%; with IGROV1 ovarian it was 33.4%. Moreover, the growth was -11.4% (active) with OVCAR-3 ovarian; 23.1% with HS 578T breast; 73.4% with NCI/ADR-RES ovarian; 31.2% in the assay on T-47D breast; 65.9% in the assay on BT-549 breast; 59.4% in the assay on MDA-MB-435 melanoma. In addition, the growth was 40.7% with SW-620 colon; 53.8% in the assay with MCF7 breast; 18.3% with HCT-116 colon; 31.6% in the assay with HCC-2998 colon; 40.2% in the assay on KM12 colon.

With `CCOc1cc2ncc(C#N)c(Nc3ccc(OCc4ccccn4)c(Cl)c3)c2cc1NC(=O)/C=C/CN(C)C`, the growth was -6.61% (active) in the assay with SR leukemia; -7.58% (active) with RPMI-8226 leukemia; -7.74% (active) with OVCAR-8 ovarian; 9.55% (active) in the assay with OVCAR-5 ovarian; -73.6% (active) in the assay with OVCAR-4 ovarian; -62.5% (active) in the assay on IGROV1 ovarian. The growth with OVCAR-3 ovarian is 47.5%; with NCI/ADR-RES ovarian, -10.8% (active); in the assay with T-47D breast, 15.9%; with BT-549 breast it was 39.4%; in the assay with MDA-MB-435 melanoma, -87.7% (active); in the assay on MCF7 breast, -6.35% (active). For the same compound, the values for the growth in the assay on HCT-116 colon, in the assay with HCC-2998 colon and in the assay with KM12 colon were -81.2% (active), 50.8% and -60% (active), respectively.

Turning to `CCCC(=O)OCC1OC(n2cnc3c(=S)nc(N)[nH]c32)C(OC(=O)CCC)C1OC(=O)CCC` (centres undefined), the growth in the assay on SR leukemia is 6.99% (active); in the assay on OVCAR-8 ovarian it was 6.16% (active); in the assay on OVCAR-5 ovarian, 38.4%; in the assay with OVCAR-4 ovarian, 20.6%; in the assay with SK-OV-3 ovarian, 5.91% (active); in the assay with OVCAR-3 ovarian, 6.47% (active). For the same compound, the growth in the assay on HS 578T breast was 29.9%; in the assay on NCI/ADR-RES ovarian it was 40.2%; with T-47D breast, 33.4%; in the assay with BT-549 breast, 34.2%; in the assay on MDA-MB-435 melanoma it was 36.3%; with SW-620 colon it was 52%. Moreover, the figures for the growth with MCF7 breast, with HCT-116 colon and in the assay on KM12 colon were 17.8%, 24.7% and 41%, respectively.

On to `Cc1ccc(Nc2nccc(N(C)c3ccc4c(C)n(C)nc4c3)n2)cc1S(N)(=O)=O`, for which the growth is 18% in the assay with SR leukemia; 20.8% in the assay on RPMI-8226 leukemia; 20.4% with OVCAR-8 ovarian; 9.38% (active) in the assay with OVCAR-5 ovarian; 31.3% with OVCAR-4 ovarian; 3.2% (active) in the assay with IGROV1 ovarian. Moreover, the growth in the assay with OVCAR-3 ovarian was 39.9%; in the assay with NCI/ADR-RES ovarian, 48.5%; with T-47D breast, 4.07% (active); in the assay with BT-549 breast, 25.8%; with MDA-MB-435 melanoma, 19.3%; with SW-620 colon, 19.3%. For the same compound, the growth in the assay on MCF7 breast is 32.3%; in the assay with HCT-116 colon it was 3.7% (active); in the assay with KM12 colon, 15%.

For the compound `Nc1nc(Nc2ccccc2)c(C=Nc2ccccc2)c(=O)[nH]1`, the growth is 94.8% in the assay with RPMI-8226 leukemia; 85.2% with OVCAR-8 ovarian; 90.7% with OVCAR-5 ovarian; 94.8% with OVCAR-4 ovarian; 86.3% in the assay with SK-OV-3 ovarian; 48.5% in the assay with IGROV1 ovarian. Further, the growth with OVCAR-3 ovarian was 110%; in the assay with HS 578T breast, 87.5%; with NCI/ADR-RES ovarian, 91.9%; in the assay on T-47D breast, 81.4%; with BT-549 breast it was 75.1%; in the assay on MDA-MB-435 melanoma, 94.7%. The growth in the assay on SW-620 colon was 98.4%; in the assay on MCF7 breast, 92.5%; in the assay with HCT-116 colon, 85.1%; in the assay with HCC-2998 colon, 99.3%; in the assay with KM12 colon, 98.6%.

`Cc1ccc(-n2nc(C(C)(C)C)cc2NC(=O)NCc2cc(F)ccc2Oc2ccc3c(cnn3CCO)c2)cc1`: the growth in the assay with SR leukemia was 7.67% (active); with RPMI-8226 leukemia, 18.1%; in the assay on OVCAR-8 ovarian, 23.6%; in the assay on OVCAR-5 ovarian, 25.7%; in the assay with OVCAR-4 ovarian, 27.5%; with IGROV1 ovarian, 8.97% (active). For the same compound, the growth was 54.3% in the assay on OVCAR-3 ovarian; 21.3% in the assay with NCI/ADR-RES ovarian; -3.04% (active) in the assay with T-47D breast; 21.3% in the assay on BT-549 breast; 7.09% (active) with MDA-MB-435 melanoma; 25.7% with SW-620 colon. Besides, the growth is 7.9% (active) in the assay on MCF7 breast, 6.75% (active) in the assay with HCT-116 colon, 19.9% with HCC-2998 colon and 8.7% (active) with KM12 colon.
